Several values for one entry are separate records, joined by “and”; a condition that tells them apart may be missing. Equal values may be shown once. Inconclusive results are not listed. Entries that show only a call come without a potency. Activity calls are given as the source filed them. Calls follow the shape of the dose curve; as a rule, active = well fitted cell-killing curve with a large enough effect; inconclusive = small, poorly fitted or top-dose-only effect; inactive = flat fitted curve, though single readings scatter.
Potency is read from the fitted curve at half-maximal effect.

A short description of the assay: Cell Viability - LYMP2-022 (AID 987). Also: nearly all actives have a fitted effect of over 55% in size. Particulars: LYMP2-022 lymphoblastoid cell viability; series mostly up to 92.2 µM. The text has this:
NIH Chemical Genomics Center [NCGC]
NIH Molecular Libraries Screening Centers Network [MLSCN]
National Institutes of Environmental Health Sciences [NIEHS]
National Toxicology Program [NTP]
We have developed a 1536-well cell-based assay for quantitative high throughput screening (qHTS) against a number of cell lines to determine in vitro cytotoxicity of small molecules. This particular assay uses a human lymphoblastoid cell line (LYMP2-022) purchased from Coriell Institute for Medical Research.
NCGC Assay Protocol Summary:
The CellTiter-Glo luminescent cell viability assay (Promega) is a homogeneous method to measure the number of viable cells in culture. The end point readout of this assay is based on quantitation of intracellular ATP, an indicator of metabolic activity, using the luciferase reaction. Luciferase catalyzes the oxidation of beetle Luciferin to oxyluciferin and light in the presence of ATP. The luminescent signal is proportional to amount of ATP present.
Using the CellTiter-Glo luminescent cell viability assay, the amount of cellular ATP was measured in the lymphoblastoid cell line with complete culture medium following compound treatment for 24 hours. The assay was performed in opaque white Kalypsys 1536-well plates. In the screen, tetraoctylammonium bromide was used as positive control. Library compounds were measured for their ability to cause acute toxicity in the cell line, as reflected by a decrease in intracellular ATP levels, in a concentration-dependent manner. […] AC50 values were determined from concentration-response data modeled with the standard Hill equation.
qHTS protocol for CellTiter Glo lymphoblastoid cellular assay
[Step] [Parameter] [Value] [Description]
1. Reagent; 5 uL; 2500 lymphoblastoid cells/well
2. Time; 5 hr; 37 C incubation
4. Controls; 23 nL; Tetraoctylammonium bromide 6.4pM to 92 uM
5. Time; 24 hr; 37 C incubation
6. Reagent; 5 uL; CellTiter Glo reagent
7. Time; 30 min; Room Temperature
8. Detection; Luminescence; Viewlux plate reader
Keywords: cell viability, cytotoxicity, lymphoblastoid cell line, luminescence, NTPHTS, NTPHTS_NCGC, NIEHS, DSSTox, MLSMR, MLSCN, NIH Roadmap, qHTS, NCGC
On to `C=CCN=C=S`, for which the Potency result is “inactive”.

In the case of `[O]=[Cd]`, the Potency result was “inactive”.

Regarding `O=C/C=C/c1ccccc1`, the Potency result was “inactive”.

For the compound `O=C(O)C(Cl)(Cl)Cl`, the Potency result was “inactive”.

Turning to `[O]=[Cr](=[O])([OH])[O][Cr](=[O])(=[O])[OH]`, the Potency was 10 µM (active) and 12.6 µM (active) and 7.94 µM (active).

Regarding `S=C=S`, the Potency entry is “inactive”.

For `CC(C)(C)c1cc(O)ccc1O`, the Potency is 50.1 µM (active) and 39.8 µM (active).

Take `ClC(Cl)(Cl)Cl`: the Potency entry is “inactive”.

Turning to `CCCCCl`, the Potency entry was “inactive”.

Consider `Clc1ccccc1Cl`, for which the Potency result is “inactive”.

In the case of `C[C@]12CCC(=O)C[C@@H]1CC[C@@H]1[C@@H]2CC[C@]2(C)[C@@H](O)CC[C@@H]12`, the Potency entry is “inactive”.

Take `COC1=CC(=O)O[C@@H](/C=C/c2ccccc2)C1`: the Potency result was “inactive”.

With `O=C1CCO1`, the Potency entry is “inactive”.

In the case of `O=CC=O`, the Potency entry is “inactive”.

On to `COc1ccc2c(c1OC)C(=O)OC2C1c2cc3c(cc2CCN1C)OCO3` (configuration not stated), for which the Potency entry was “inactive”.

Regarding `NNC(N)=O`, the Potency entry was “inactive”.

As to `O=[N+]([O-])c1ccccc1`, the Potency entry was “inactive”.

Turning to `O=C1C=CC(=O)C=C1`, the Potency was 39.8 µM (active).

In the case of `CC(C)CCON=O`, the Potency entry is “inactive”.

With `O=Cc1ccco1`, the Potency result is “inactive”.

With `O=C1C2CC=CCC2C(=O)N1SC(Cl)(Cl)Cl` (configuration not stated), the Potency was 2 µM (active) and 3.98 µM (active).

On to `C[C@H]1CCC[C@H](O)CCCCCc2cc(O)cc(O)c2C(=O)O1`, for which the Potency entry was “inactive”.

Turning to `CCCCCCCCOC(=O)c1ccccc1C(=O)OCCCCCCCC`, the Potency result was “inactive”.

Consider `Oc1cc(Cl)c(Cl)cc1Cl`, for which the Potency entry is “inactive”.

In the case of `CCOC(=O)c1ccccc1C(=O)OCC`, the Potency entry is “inactive”.

With `ClC=C(Cl)Cl`, the Potency entry was “inactive”.

As for `CC(C)Nc1ccc(Nc2ccccc2)cc1`, the Potency is 15.8 µM (active).

These data come from PubChem BioAssay (NCATS).
